Results reported in PubChem BioAssay (Tox21).
A structure can be active in one record and inactive in another. Active and inactive are the calls of the source. A call without a number means that no potency is given here. Unless noted, calls come from the whole dose curve; as a rule, active = well fitted curve in the direction sought with a large enough effect in the repeat runs; inconclusive = weak or mixed curves; inactive = no such curve, though single readings can be large; an effect the other way counts as inactive or inconclusive. Positions of bridges follow the written chain, without caps; N, C: chain ends. Residues, ends and D or L forms follow the SMILES beside them.

Tests used:
[1] = qHTS assay to identify small molecule antagonists of the thyroid receptor (TR) signaling pathway (AID 743065); note: nearly all actives have a fitted effect of over 55% in size; note: potency is the fitted concentration of half-maximal effect
Procedure, shortened: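 Antagonism measured as loss of luciferase signal in GH3 cells stably carrying a TRE-luciferase reporter, co-treated with compound and T3 (1 nM final) for 23.5 h at 37 C. Viability was read in the same well by CellTiter-Fluor.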

[2] = test system: thyroid hormone receptor (rat, GH3 cells); assay: qHTS assay to identify small molecule agonists of the thyroid receptor (TR) signaling pathway (AID 743066; calls by dose curve)
[3] = target: Estrogen receptor (Homo sapiens) (UniProt P03372); assay: qHTS assay to identify small molecule antagonists of the estrogen receptor alpha (ER-alpha) signaling pathway (AID 743069; active = well fitted curve in the direction sought with a large enough effect in the signal ratio in the repeat runs, not every such curve was filed as active; inconclusive = weak or mixed curves, or effect the other way; inactive = no such curve, though single readings can be large or run the other way; the % refers to the signal ratio; note: potency is the fitted concentration of half-maximal effect)
Procedure, shortened: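 ER-alpha-UAS-bla GripTite HEK293 line; 2% charcoal-stripped FBS overnight; plated, 4 hr 37C/5% CO2; cpd in DMSO + 17beta-estradiol, 18 hr 37C; LiveBLAzer B/G FRET substrate 2 hr RT; fluorescence intensity.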

[4] = qHTS assay to identify small molecule antagonists of the estrogen receptor alpha (ER-alpha) signaling pathway - cell viability counter screen (AID 743074; calls by dose curve;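 note: HEK293 cells carrying ER-alpha-UAS-bla reporter stimulated with 17beta-estradiol; nearly all actives have a fitted effect of over 45% in size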)
[5] = target: Estrogen receptor (Homo sapiens) (UniProt P03372); assay: qHTS assay to identify small molecule agonists of the estrogen receptor alpha (ER-alpha) signaling pathway (AID 743075; calls by dose curve;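 note: HEK293 GripTite cells with ER-alpha and UAS-driven beta-lactamase reporter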; note: potency is the fitted concentration of half-maximal effect)
[6] = target: Estrogen receptor (Homo sapiens) (UniProt P03372); assay: qHTS assay to identify small molecule agonists of the estrogen receptor alpha (ER-alpha) signaling pathway using the BG1 cell line (AID 743079); conditions: BG1Luc4E2 cells, ERE-luciferase agonist, 22 h; activation: at 70.3 µM (top of the series); note: nearly all actives have a fitted effect of over 20% in size; note: potency is the fitted concentration of half-maximal effect
[7] = qHTS assay to identify small molecule antagonists of the estrogen receptor alpha (ER-alpha) signaling pathway using the BG1 cell line (AID 743080; calls by dose curve;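 note: BG1 cells stimulated with 17beta-estradiol alongside compound; nearly all actives have a fitted effect of over 25% in size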; note: potency is the fitted concentration of half-maximal effect)
Procedure, shortened: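 Seeding, 24 h rest, compound transfer from DMSO, 17beta-estradiol addition, 21.5 h incubation, CellTiter-Fluor (30 min, 37 C), then ONE-Glo (30 min, room temperature): this sequence was run on BG1-Luc-4E2 reporter cells.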

[8] = qHTS assay to identify small molecule antagonists of the estrogen receptor alpha (ER-alpha) signaling pathway using the BG1 cell line - cell viability counter screen (AID 743081);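 note: compound given together with 17beta-estradiol as the ER stimulus; nearly all actives have a fitted effect of over 45% in size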; note: potency is the fitted concentration of half-maximal effect
Aromatase (Homo sapiens) = Aromatase (Homo sapiens) (UniProt P11511); assay: qHTS assay to identify aromatase inhibitors (AID 743083); note: nearly all actives have a fitted effect of over 55% in size; note: potency is the fitted concentration of half-maximal effect
Aromatase (Homo sapiens), sequence (P11511 whole entry, looked up): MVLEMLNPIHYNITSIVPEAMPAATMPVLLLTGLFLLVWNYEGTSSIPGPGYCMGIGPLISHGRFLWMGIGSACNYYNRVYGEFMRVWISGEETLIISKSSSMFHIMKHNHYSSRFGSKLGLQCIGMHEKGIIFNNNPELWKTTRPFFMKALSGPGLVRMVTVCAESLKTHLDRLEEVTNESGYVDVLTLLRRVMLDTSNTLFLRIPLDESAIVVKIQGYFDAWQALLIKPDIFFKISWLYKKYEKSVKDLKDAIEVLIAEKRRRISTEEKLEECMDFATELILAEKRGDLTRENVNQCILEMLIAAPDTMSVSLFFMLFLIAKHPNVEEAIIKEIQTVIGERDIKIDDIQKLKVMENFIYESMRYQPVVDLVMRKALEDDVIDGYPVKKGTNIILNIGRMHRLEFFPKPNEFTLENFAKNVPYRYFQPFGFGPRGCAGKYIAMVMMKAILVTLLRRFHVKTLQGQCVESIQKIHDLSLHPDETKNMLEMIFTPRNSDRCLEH

Estrogen receptor (Homo sapiens), sequence (P03372 whole entry, looked up): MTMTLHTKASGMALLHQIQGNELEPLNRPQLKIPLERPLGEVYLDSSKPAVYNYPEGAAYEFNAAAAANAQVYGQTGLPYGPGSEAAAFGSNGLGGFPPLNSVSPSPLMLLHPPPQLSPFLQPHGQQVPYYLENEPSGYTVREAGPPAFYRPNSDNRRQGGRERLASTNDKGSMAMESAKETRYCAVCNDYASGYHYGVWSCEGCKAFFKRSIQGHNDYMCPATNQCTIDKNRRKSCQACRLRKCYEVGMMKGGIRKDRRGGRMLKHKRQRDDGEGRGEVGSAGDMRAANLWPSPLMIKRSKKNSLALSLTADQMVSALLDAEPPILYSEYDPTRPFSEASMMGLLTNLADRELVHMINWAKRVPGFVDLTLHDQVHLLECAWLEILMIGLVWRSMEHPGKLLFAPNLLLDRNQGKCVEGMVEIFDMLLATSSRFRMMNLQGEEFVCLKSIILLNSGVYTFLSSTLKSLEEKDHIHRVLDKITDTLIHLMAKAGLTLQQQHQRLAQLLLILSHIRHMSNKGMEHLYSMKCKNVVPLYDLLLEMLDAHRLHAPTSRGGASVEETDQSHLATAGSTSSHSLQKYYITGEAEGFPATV

SMILES | Potency [1] | Potency [2] | Potency [3] | Potency [4] | Potency [5] | Potency [6] | Potency [7] | Potency [8] | Potency (Aromatase (Homo sapiens))
CCCCCCCCCCCCCCCCCC[N+](C)(C)CCC[Si](OC)(OC)OC | inactive | inactive | inactive | inactive | 23.9 µM [activator] (active) | 5.96 µM (active) | inactive | inactive | inactive
Cc1cc(C)c(NC(=O)C[C@H](CC(=O)O)c2cccc3ccccc23)c(C(=O)N2CCC3(CCCC3)CC2)c1 | inactive | inactive | inactive |  | inactive | 29.8 µM (active) | inactive | inactive | inactive
CC#CCC(C)[C@H](O)/C=C/[C@@H]1[C@H]2c3cccc(CCCC(=O)O)c3O[C@H]2C[C@H]1O (some centres not stated) | inactive | inactive |  | inactive |  | 26.6 µM (active) |  | inactive | inactive
C=CCOc1ccc(CC(=O)O)cc1Cl | inactive | inactive |  | inactive | 3.79 µM [inconclusive] (active) | 0.266 µM (active) | inactive | inactive | inactive
C[C@H]1C[C@H]2[C@@H]3CCC4=CC(=O)C=C[C@]4(C)[C@@]3(F)[C@@H](O)C[C@]2(C)[C@@]1(O)C(=O)CCl | inactive | inactive |  | inactive | inactive | inactive |  |  | inactive
c1cnc2cc3c(cc2n1)[C@@H]1CNC[C@H]3C1 | inactive | inactive | inactive | inactive | inactive | inactive | inactive | inactive | inactive
C#CCC(Cc1cnc2nc(N)nc(N)c2n1)c1ccc(C(=O)N[C@@H](CCC(=O)O)C(=O)O)cc1 (some centres not stated) | 0.75 µM (active) | inactive | inactive |  | inactive | inactive |  | inactive | inactive
NCCC[C@H](N)C(=O)O | inactive | inactive | inactive |  | inactive | inactive | inactive |  | inactive
Cn1c(=O)c2c(ncn2CCOC(=O)C(C)(C)Oc2ccc(Cl)cc2)n(C)c1=O | inactive | inactive | inactive | inactive | inactive | inactive | 29.8 µM (active) | inactive | inactive
CCCC(CCC)C(N)=O | inactive | inactive | inactive | inactive | inactive | inactive | inactive |  | inactive
CCCCCCCCCCCCCCCC(=O)OCC(COC(=O)CCCCCCCCCCCCCCC)OC(=O)CCCCCCCCCCCCCCC | inactive | inactive | inactive | inactive | inactive |  | inactive | inactive | inactive
Cc1c(Cl)cccc1Nc1ncccc1C(=O)O | 23.7 µM (active) | inactive |  | inactive | inactive |  |  | inactive | inactive
CCCN(CC)C(CC)C(=O)Nc1c(C)cccc1C (configuration not stated) | inactive | inactive |  | inactive | inactive | inactive | inactive |  | inactive
CCCCc1cc2c(=O)c(C(=O)OC)c[nH]c2cc1OCc1ccccc1 | inactive | inactive | inactive | inactive | inactive | inactive | inactive |  | inactive
C=CC[C@@H]1/C=C(\C)C[C@H](C)C[C@H](OC)[C@H]2O[C@@](O)(C(=O)C(=O)N3CCCC[C@H]3C(=O)O[C@H](/C(C)=C/[C@@H]3CC[C@@H](O)[C@H](OC)C3)[C@H](C)[C@@H](O)CC1=O)[C@H](C)C[C@@H]2OC | inactive | inactive |  | inactive | inactive | inactive | inactive |  | 
COC(=O)[C@@H](N)CS | inactive | inactive | inactive | inactive | inactive | 26.6 µM (active) | inactive | inactive | inactive
CCCCCCCCCCCCCCCC(=O)OC[C@@H](NC(=O)C(Cl)Cl)[C@H](O)c1ccc([N+](=O)[O-])cc1 | inactive | inactive | inactive |  |  | inactive | inactive | inactive | inactive
CO/N=C(\C(=O)N[C@@H]1C(=O)N2C(C(=O)OCOC(=O)C(C)(C)C)=C(/C=C\c3scnc3C)CS[C@H]12)c1csc(N)n1 | inactive | inactive | inactive | inactive | inactive | inactive | inactive | inactive | inactive
CC(O)CN(C)C (configuration not stated) | inactive | inactive | inactive | inactive |  | 11.9 µM (active) | inactive | inactive | inactive
CN(C)C=Nc1c(I)cc(I)c(CCC(=O)O)c1I | inactive | inactive | inactive | inactive | inactive | inactive | inactive | inactive | inactive
C#CCOc1ccc2c(C)cc(=O)oc2c1 | inactive | inactive |  | inactive | inactive | inactive | inactive | inactive | inactive
COc1cc([C@@H]2c3cc4c(cc3C(O[C@@H]3O[C@@H]5CO[C@@H](C)O[C@H]5[C@H](O)[C@H]3O)C3COC(=O)[C@@H]32)OCO4)cc(OC)c1OP(=O)(O)O (some centres not stated) | 11.9 µM (active) | inactive | inactive |  | inactive | 11.9 µM (active) and inactive | inactive |  | inactive
C=CCNC1=C2C[C@@H](C)C[C@H](OC)[C@H](O)[C@@H](C)/C=C(\C)[C@H](OC(N)=O)[C@@H](OC)/C=C\C=C(/C)C(=O)NC(=CC1=O)C2=O | 0.335 µM (active) | inactive |  | inactive | inactive |  | 0.237 µM (active) |  | inactive

SMILES | Potency [1] | Potency [2] | Potency [3] | Potency [4] | Potency [5] | Potency [6] | Potency [7] | Potency [8] | Potency (Aromatase (Homo sapiens))
NCCCC[C@H](NC(=O)[C@@H]1CCCN1C(=O)[C@@H]1CSSC[C@H](NC(=O)CNC(=O)CNC(=O)CN)C(=O)N[C@@H](Cc2ccc(O)cc2)C(=O)N[C@@H](Cc2ccccc2)C(=O)N[C@@H](CCC(N)=O)C(=O)N[C@@H](CC(N)=O)C(=O)N1)C(=O)NCC(N)=O (H-GGGCYFQNCPKG-NH2; disulfide 4-9) | inactive | inactive |  | inactive |  |  |  |  | inactive
CC[C@]1(O)CC2CN(CCc3c([nH]c4ccccc34)[C@@](C(=O)OC)(c3cc4c(cc3OC)N(C)[C@H]3[C@@](O)(C(N)=O)[C@H](O)[C@]5(CC)C=CCN6CC[C@]43[C@@H]65)C2)C1 (some centres not stated) | 0.168 µM (active) |  |  |  |  | inactive | 0.15 µM (active) |  | inactive
COc1ccc(C[C@H](C)NC[C@@H](O)c2ccc(O)c(NC=O)c2)cc1 |  | inactive | inactive | inactive | inactive | inactive | inactive |  | 
C[C@@H]1CCC2[C@@H](C)[C@@H](O)O[C@@H]3O[C@@]4(C)CC[C@@H]1[C@@]23OO4 (some centres not stated) | 0.75 µM (active) |  | 9.52 µM [inconclusive] (active) | inactive |  | inactive | inactive |  | 
C/C1=C2N=C(/C=C3N=C(/C(C)=C4\[N-][C@@](C)([C@@H]5N=C1[C@](C)(CCC(=O)NCC(C)OP(=O)(O)O[C@H]1[C@@H](O)[C@@H](n6cnc7cc(C)c(C)cc76)O[C@@H]1CO)[C@H]5CC(N)=O)[C@@](C)(CC(N)=O)[C@@H]4CCC(N)=O)[C@@](C)(CC(N)=O)[C@@H]\3CCC(N)=O)C(C)(C)[C@@H]/2CCC(N)=O.CC(=O)O.[Co] (some centres not stated) | 11.9 µM (active) | inactive |  | inactive |  |  |  | 33.5 µM (active) | 26.6 µM (active)
C[C@H](/C=C/[C@H](C)C(C)(C)O)[C@H]1CC[C@H]2/C(=C/C=C3C[C@@H](O)C[C@H](O)C3)CCC[C@]12C | 16.8 µM (active) |  | 23.9 µM [inconclusive] (active) |  | inactive |  | 29.8 µM (active) | inactive | inactive
CC(C)(C)NC[C@H](O)COc1ccccc1C1CCCC1 | 12.7 µM (active) |  | inactive | inactive | inactive | inactive | inactive |  | inactive
Cn1c(O)c(N=NC(N)=S)c2ccccc21 | 29.8 µM (active) |  |  | inactive | inactive | inactive |  |  | 
CN1c2cc(O)c(N=NC(N)=O)cc2CC1S(=O)(=O)O (configuration not stated) | inactive | inactive |  | inactive |  |  |  | inactive | inactive
CC(=O)Oc1cccc(C(=O)O)c1OC(C)=O | inactive | inactive |  | inactive |  |  |  | inactive | inactive
OC[C@@H](O)C(O)[C@H](O)CO | inactive | inactive |  | inactive |  |  |  | inactive | inactive
CN1CCN2c3ncccc3Cc3ccccc3C2C1 (configuration not stated) | 21.1 µM (active) | inactive |  | inactive |  |  |  | inactive | 
CCCCCCCCCCCCCCCCCC(=O)OCC(C)O (configuration not stated) | inactive | inactive |  | inactive |  |  |  | 21.1 µM (active) | inactive
CCOc1ccc(N=Nc2ccc(N)cc2N)cc1 | 10.6 µM (active) | inactive |  | inactive |  |  |  |  | inactive
CC(C(=O)O)c1ccc(N2Cc3ccccc3C2=O)cc1 (configuration not stated) | 7.5 µM (active) |  | inactive | inactive |  | 0.119 µM (active) | 16.8 µM (active) | inactive | 
CCCC(=O)Nc1ncnc2c1ncn2[C@@H]1O[C@@H]2COP(=O)(O)O[C@H]2[C@H]1OC(=O)CCC | inactive | inactive |  | inactive |  |  |  | inactive | inactive
CCCCC(=O)OCC(=O)[C@]1(O)Cc2c(O)c3c(c(O)c2[C@@H](O[C@H]2C[C@H](NC(=O)C(F)(F)F)[C@H](O)[C@H](C)O2)C1)C(=O)c1c(OC)cccc1C3=O | 5.96 µM (active) |  |  | inactive |  |  |  | 23.7 µM (active) | inactive
CC(C)NCC(O)COc1ccccc1-n1cccc1 (configuration not stated) | inactive | inactive |  | inactive |  |  |  | inactive | inactive
CO[C@@]1(NC(=O)C2SC(=C(C(N)=O)C(=O)O)S2)C(=O)N2C(C(=O)O)=C(CSc3nnnn3C)CS[C@@H]21 (some centres not stated) | inactive | inactive |  | inactive |  |  |  | inactive | inactive
O=C(CCCN1CCC(n2c(=S)[nH]c3ccccc32)CC1)c1ccc(F)cc1 | 26.6 µM (active) |  |  | inactive | inactive |  |  |  | 
COc1ccc(CC2c3cc(OC)c(OC)cc3CC[N+]2(C)CCC(=O)OCCCCCOC(=O)CC[N+]2(C)CCc3cc(OC)c(OC)cc3C2Cc2ccc(OC)c(OC)c2)cc1OC (configuration not stated) | inactive | inactive |  | inactive |  |  |  | inactive | inactive
CCCCCCCCCCCCCCCCCCCCCC(=O)Nc1ccn([C@@H]2O[C@H](CO)[C@@H](O)[C@@H]2O)c(=O)n1 | 18.8 µM (active) | inactive |  | inactive |  |  |  | inactive | inactive
